# High-throughput results as filed in PubChem BioAssay.
# This is a sample that favours compounds with a hit; in the whole collection about 2.3% have one here.
# M1 PAM parental = counter-screen for M1 PAMs: effect in parental CHO-K1 cells | AID 602247 | activation, % at 3 µM | actives 0.02% (n = 360,000) | ATP EC20, Fluo-8 calcium fluorescence; 0% at ATP EC20, 100% at ATP max;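 active means activation above the run cutoff, the mean activation of all test compounds plus 3 SD, cut at about 40% in these data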;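 further: peak over basal fluorescence ratio in a 140 s read after ATP addition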
# CHRM1 agonist = activates human CHRM1 receptor; activation, % at 3 µM; P11229; actives 0.33% (n = 360,000); CHO-K1 hM1, Fluo-8 calcium fluorescence, agonist mode; 0% DMSO, 100% acetylcholine EC100;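 active means activation above the run's mean compound activation plus 3 SD, cut at about 16% in these data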;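 further: peak over basal fluorescence ratio within a 140 s kinetic read after compound addition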
# Target sequence (P11229 whole entry, looked up): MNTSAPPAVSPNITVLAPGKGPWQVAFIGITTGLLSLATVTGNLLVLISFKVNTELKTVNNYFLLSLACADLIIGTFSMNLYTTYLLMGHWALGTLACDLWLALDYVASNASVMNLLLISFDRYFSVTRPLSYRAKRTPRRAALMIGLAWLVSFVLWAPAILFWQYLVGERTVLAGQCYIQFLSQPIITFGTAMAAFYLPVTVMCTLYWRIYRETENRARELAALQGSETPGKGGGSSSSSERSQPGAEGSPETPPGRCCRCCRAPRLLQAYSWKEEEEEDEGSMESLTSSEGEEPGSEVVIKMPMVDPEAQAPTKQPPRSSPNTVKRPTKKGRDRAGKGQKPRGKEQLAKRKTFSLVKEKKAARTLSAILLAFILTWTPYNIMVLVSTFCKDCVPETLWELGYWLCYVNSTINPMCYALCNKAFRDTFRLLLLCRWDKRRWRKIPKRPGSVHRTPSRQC
# M1 antag = antagonists of human M1 muscarinic receptor | P11229 | CHO-K1 hM1, Fluo-8 calcium fluorescence, ACh EC80 antagonist | inhibition, % at 3 µM | actives 1.3% (n = 360,000) | AID 588852;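 active means percent inhibition above its own plate's cutoff, namely the mean of that plate's compound wells plus 3 SD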;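 further: peak over basal fluorescence ratio during 140 s after agonist addition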
# M1 ag parental = nonselective activator or artifact in parental CHO-K1 cells; Fluo-8 calcium fluorescence; scaled to maximal ATP response, vehicle zero; activation, % at 3 µM; AID 602248; actives 0.48% (n = 360,000); in the data active means activation above about 15%;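 further: untransfected CHO-K1 host cells lacking M1 receptor as counterscreen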
# M1 PAM = positive allosteric modulators of human M1 muscarinic receptor; P11229; activation, % at 3 µM; CHO-K1 hM1, Fluo-8 calcium fluorescence, ACh EC20; 0% = ACh EC20, 100% = maximal ACh; AID 588819; actives 0.088% (n = 360,000); in the data active means activation above about 19%, passing the limit was not always enough
# CHO-K1 Ca antag = counter-screen for M1 antagonists: effect in parental CHO-K1 cells; ATP-induced calcium, Fluo-8 fluorescence; inhibition, % at 3 µM; actives 0.6% (n = 360,000); AID 602250;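 active means inhibition above a per-plate cutoff, the plate's mean sample inhibition plus 3 SD, cut at about 24% in these data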
# Numbers stand for hits; . = inactive.
SMILES,M1 PAM parental,CHRM1 agonist,M1 antag,M1 ag parental,M1 PAM,CHO-K1 Ca antag
C[n+]1c(-c2ccccc2)cc2c(=Cc3ccc([N+](=O)[O-])cc3)c3ccccc3n21,.,.,42,.,.,.
O=S(=O)(c1ccc2c(c1)OCCO2)N1CCC(n2nnc3cc(C(F)(F)F)ccc32)CC1,.,.,31,.,.,.
COC(=O)C(CCSC)NC(=O)c1cc2c(n(-c3ccc(C)cc3)c1=O)CCCC2=O (stereo unspecified),.,.,.,.,.,.
CCN1CCN(c2ccc(NC(=O)c3ccc(Cl)c(N4CCCC4=O)c3)cc2)CC1,.,.,23.4,.,.,.
CCSc1nnc(-c2ccncc2)o1,.,.,.,.,.,.
CCOc1cc(/C=C2\SC(=S)N(NS(=O)(=O)c3ccccc3)C2=O)ccc1O,.,.,.,.,.,.
CCCN1C(=O)c2cccc3c(N4CCCCC4)ccc(c23)C1=O,.,.,.,.,.,.
CC(C)(CO)CNC(=O)CCc1nnc(C2(c3ccc(Cl)cc3)CCC2)o1,.,.,.,.,.,.
CCCn1c(=O)c(C(=O)NCc2ccccc2Cl)c(O)c2ccccc21,.,.,.,.,.,.
CC(C)(C)c1cc(C(=O)NNC(=O)Nc2ccccc2)n(Cc2ccccc2)n1,.,.,.,.,.,.
CN(CC(=O)Nc1c(Cl)cccc1Cl)C(=O)c1cc(-c2cccs2)nn1-c1ccccc1,.,.,.,.,.,.
Cc1ccc(C(C)C)c(OCCCCN2CCNCC2)c1,.,.,.,.,.,.
COc1ccc2[nH]c3c(c2c1)CCN1C(=O)C(CC(=O)NCCCn2ccnc2)C[C@H](C(=O)N2CCCCC2)[C@@]31CCc1ccccc1 (stereo partly specified),.,.,.,.,.,.
CC1(C2CC2)NC(=O)N(CC(=O)N2CCN(S(=O)(=O)c3ccc(F)c(F)c3)CC2)C1=O (stereo unspecified),.,.,.,.,.,.
CCOc1ccc(N2CC(C(=O)Nc3ccc(S(=O)(=O)N4CCCCC4)cc3)CC2=O)cc1 (stereo unspecified),.,.,.,.,.,68
Cc1ccc(-n2c(SCC(N)=O)nnc2-c2ccc(S(=O)(=O)N3CCCCC3)cc2)c(C)c1,.,.,91,.,.,.
Cc1ccc(S(=O)(=O)N(C)C)cc1NC(=O)COC(=O)c1ccc2c(=O)n3c(nc2c1)CCC3,.,.,.,.,.,.
Cc1cc(/C=N/n2cnnc2)c(C)n1-c1ccc(Cl)cc1,.,.,.,.,.,.
Nc1nc(Nc2ccccc2)nc(NCc2ccccc2)c1[N+](=O)[O-],.,.,.,20,.,.
CCc1ccc(CN2CCC(Oc3ccc(C(=O)N4CCCCC4)cc3)CC2)cc1,.,.,42,.,.,.
O=C(C1CCC1)N1CCN(c2cccc(C(F)(F)F)c2)CC1,.,.,.,.,.,.
c1ccc(Nc2ccc3c4c(cccc24)CC3)cc1,.,42.5,52.4,39.8,.,39.9
CCCn1ncc(CN2CCCC(C(=O)c3cccc(OC(C)C)c3)C2)c1C (stereo unspecified),.,.,99.2,.,.,.
Cc1cc(OCC(=O)Nc2ccncc2)ccc1Cl,.,.,.,.,.,35
S=c1[nH]nc(Cc2ccccc2)n1Cc1ccco1,.,.,92,.,.,.
SMILES,M1 PAM parental,CHRM1 agonist,M1 antag,M1 ag parental,M1 PAM,CHO-K1 Ca antag
O=C(c1cccc(Cl)c1)N1CCN(c2ccccn2)CC1,.,.,.,.,.,.
O=C(N/N=C/c1ccc(O)c(O)c1)c1ccc(CSc2cccc3cccnc23)cc1,.,24,.,.,.,.
O=C1NC(=S)NC1(c1ccccc1)c1ccccc1,.,.,47.0,.,.,.
CC(C)NS(=O)(=O)c1ccc(NC(=O)C(C)Oc2ccc(C(=O)c3ccccc3)cc2)cc1 (stereo unspecified),.,57,66,44,.,51
Cc1ccc(S(=O)(=O)CCN2C=CC(C(F)(F)F)=NCC2)cc1,.,.,.,17,.,.
O=c1oc(C2(O)CCCCC2)cc2ccc(/C=C/c3ccc(F)cc3)cc12,.,.,.,.,.,.
CCCCNc1c(-c2cccc(-c3cc(C(C)=O)cs3)c2)nc2ccc(C)cn12,.,.,37.0,.,.,.
